Holding throughout (experiment): log2 fold change, soluble protein after heating vs DMSO (PISA); higher = thermal stabilisation; K562 cells, 10 uM, 30 min; active = over 0.2 and 3.5 SD of the protein, either way, in both replicates (recomputed)
One assay deals with YAE1 (UniProt Q9NRH1). Summed up: (§1)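 K562 cells at 2×10^6 cells/mL were treated with 10 μM compound for 30 min. Aliquots were heated for 3 min across 48°C-58°C, pooled, and extracted in PBS with 0.5% NP-40 at 4°C; soluble protein was the supernatant after 21,000xg for 90 min. Soluble protein was quantified by TMTpro 16plex LC-MS/MS with channel sums equalised, and reported as log2 fold change in thermal stability against DMSO controls, with values from duplicates.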

Assay [1] concerns the target YBX1 (UniProt P67809). Summed up: as §1
The target in a further assay is YES1 (UniProt P07947). The essentials: as §1
The target of a further assay is YIPF4 (UniProt Q9BSR8). Summed up:
as §1

The next assay deals with YIPF5 isoform 3 (UniProt Q969M3). The essentials: as §1
The next assay has as its target YIPF6 (UniProt Q96EC8). Summed up: as §1
Another assay deals with YLPM1 (UniProt P49750). The essentials:
as §1

Another assay deals with YOD1 (UniProt Q5VVQ6). The essentials:
as §1

The target in a further assay is YPEL5 (UniProt P62699). The essentials:
as §1

In assay [2] the target is YBX1 (UniProt C9J5V9). The essentials: as §1

13 compounds from the supplement of paper PMC10849652 can be followed below.

Of roughly 7,900 targets only a part is listed; those with a hit were picked by preference. About 0.6% of all pairs of compound and target were hits. Unmarked numbers belong to inactive results.

Sequence of YPEL5 (P62699 whole entry, looked up): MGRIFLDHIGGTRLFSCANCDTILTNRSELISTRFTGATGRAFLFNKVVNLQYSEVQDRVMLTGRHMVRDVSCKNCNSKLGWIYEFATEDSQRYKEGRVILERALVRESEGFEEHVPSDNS
Sequence of YOD1 (Q5VVQ6 whole entry, looked up): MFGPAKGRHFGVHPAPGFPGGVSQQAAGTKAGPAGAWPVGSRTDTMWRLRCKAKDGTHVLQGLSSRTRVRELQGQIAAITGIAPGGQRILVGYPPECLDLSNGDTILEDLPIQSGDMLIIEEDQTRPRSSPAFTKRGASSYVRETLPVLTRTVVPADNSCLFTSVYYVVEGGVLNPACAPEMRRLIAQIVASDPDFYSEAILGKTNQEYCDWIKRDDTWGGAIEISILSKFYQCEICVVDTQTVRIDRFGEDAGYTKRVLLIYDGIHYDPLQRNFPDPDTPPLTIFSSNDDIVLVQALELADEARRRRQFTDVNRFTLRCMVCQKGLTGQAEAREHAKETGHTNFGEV
Sequence of YES1 (P07947 whole entry, looked up): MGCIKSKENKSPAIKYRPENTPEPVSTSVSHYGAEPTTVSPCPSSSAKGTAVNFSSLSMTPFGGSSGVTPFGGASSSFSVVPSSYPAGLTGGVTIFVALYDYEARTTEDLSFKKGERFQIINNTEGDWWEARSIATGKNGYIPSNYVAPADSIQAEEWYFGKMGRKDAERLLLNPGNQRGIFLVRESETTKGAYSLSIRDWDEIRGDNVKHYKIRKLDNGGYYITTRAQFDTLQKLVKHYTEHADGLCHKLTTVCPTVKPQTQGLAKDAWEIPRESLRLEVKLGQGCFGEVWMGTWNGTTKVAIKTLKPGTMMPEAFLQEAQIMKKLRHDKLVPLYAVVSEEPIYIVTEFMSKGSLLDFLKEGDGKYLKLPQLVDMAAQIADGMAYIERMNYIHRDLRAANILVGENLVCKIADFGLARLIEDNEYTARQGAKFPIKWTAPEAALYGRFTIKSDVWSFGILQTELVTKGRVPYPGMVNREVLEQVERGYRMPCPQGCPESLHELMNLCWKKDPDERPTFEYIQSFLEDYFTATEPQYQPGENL
Sequence of YIPF5 isoform 3 (Q969M3 whole entry, looked up, canonical isoform): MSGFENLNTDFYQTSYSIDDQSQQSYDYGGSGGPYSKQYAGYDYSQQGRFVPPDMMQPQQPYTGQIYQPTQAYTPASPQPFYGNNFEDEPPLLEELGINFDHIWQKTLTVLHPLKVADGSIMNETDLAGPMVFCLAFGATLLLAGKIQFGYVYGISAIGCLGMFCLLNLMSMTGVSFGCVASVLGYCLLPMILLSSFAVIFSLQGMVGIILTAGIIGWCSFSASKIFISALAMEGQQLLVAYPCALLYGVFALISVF
Sequence of YLPM1 (P49750 whole entry, looked up): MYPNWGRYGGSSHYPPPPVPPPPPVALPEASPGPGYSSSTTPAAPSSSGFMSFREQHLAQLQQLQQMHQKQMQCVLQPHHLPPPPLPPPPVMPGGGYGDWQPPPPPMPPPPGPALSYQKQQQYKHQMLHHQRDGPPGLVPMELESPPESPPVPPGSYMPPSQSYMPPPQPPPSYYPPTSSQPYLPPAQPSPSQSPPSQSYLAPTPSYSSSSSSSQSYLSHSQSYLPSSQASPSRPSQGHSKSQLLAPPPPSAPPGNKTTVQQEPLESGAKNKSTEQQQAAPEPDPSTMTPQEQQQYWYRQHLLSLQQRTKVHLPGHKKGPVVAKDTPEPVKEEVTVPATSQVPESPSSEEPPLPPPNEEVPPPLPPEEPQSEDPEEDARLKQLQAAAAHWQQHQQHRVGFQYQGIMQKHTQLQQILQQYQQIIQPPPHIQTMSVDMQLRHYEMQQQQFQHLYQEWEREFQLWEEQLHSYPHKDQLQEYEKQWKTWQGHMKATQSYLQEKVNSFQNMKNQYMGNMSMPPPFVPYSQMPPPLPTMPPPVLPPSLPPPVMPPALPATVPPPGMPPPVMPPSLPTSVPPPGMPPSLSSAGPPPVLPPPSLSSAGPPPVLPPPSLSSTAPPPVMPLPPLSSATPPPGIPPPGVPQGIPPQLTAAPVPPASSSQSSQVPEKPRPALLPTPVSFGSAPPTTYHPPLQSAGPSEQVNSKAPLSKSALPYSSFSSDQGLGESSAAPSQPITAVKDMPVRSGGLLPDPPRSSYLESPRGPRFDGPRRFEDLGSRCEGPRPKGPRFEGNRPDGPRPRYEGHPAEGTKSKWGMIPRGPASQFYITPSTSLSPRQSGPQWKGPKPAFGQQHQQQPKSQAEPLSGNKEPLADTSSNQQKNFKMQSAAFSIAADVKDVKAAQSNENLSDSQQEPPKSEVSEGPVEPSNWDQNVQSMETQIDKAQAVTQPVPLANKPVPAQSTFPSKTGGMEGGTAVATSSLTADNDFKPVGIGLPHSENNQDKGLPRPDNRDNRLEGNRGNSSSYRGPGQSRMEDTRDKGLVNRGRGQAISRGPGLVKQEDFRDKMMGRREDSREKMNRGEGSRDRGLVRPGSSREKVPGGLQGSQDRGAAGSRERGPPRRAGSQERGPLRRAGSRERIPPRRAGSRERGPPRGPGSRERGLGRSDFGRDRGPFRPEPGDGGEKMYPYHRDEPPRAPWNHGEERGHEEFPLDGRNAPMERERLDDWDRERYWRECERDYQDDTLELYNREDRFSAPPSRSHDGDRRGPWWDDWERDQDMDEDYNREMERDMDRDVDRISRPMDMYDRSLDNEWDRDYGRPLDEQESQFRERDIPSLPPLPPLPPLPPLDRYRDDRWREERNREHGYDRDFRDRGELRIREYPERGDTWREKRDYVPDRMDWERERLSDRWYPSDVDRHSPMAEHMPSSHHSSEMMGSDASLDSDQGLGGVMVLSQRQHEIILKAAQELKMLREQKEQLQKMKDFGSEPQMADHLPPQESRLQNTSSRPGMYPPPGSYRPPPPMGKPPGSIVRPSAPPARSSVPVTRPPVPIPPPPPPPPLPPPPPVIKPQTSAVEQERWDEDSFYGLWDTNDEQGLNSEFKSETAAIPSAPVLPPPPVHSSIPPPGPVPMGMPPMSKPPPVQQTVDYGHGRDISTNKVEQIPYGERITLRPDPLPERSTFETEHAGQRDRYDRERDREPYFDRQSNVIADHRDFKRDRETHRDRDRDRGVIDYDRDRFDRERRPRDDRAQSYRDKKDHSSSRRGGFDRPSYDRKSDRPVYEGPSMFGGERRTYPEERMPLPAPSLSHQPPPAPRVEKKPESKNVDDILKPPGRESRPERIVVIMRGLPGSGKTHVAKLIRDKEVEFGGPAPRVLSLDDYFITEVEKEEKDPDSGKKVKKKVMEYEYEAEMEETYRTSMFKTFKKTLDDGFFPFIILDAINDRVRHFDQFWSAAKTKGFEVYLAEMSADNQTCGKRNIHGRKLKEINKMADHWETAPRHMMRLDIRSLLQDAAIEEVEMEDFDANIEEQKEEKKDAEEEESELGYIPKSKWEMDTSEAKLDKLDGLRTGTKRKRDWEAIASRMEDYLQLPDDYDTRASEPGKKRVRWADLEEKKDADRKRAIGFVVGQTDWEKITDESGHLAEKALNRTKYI
Sequence of YBX1 (UniProt P67809) (P67809 whole entry, looked up): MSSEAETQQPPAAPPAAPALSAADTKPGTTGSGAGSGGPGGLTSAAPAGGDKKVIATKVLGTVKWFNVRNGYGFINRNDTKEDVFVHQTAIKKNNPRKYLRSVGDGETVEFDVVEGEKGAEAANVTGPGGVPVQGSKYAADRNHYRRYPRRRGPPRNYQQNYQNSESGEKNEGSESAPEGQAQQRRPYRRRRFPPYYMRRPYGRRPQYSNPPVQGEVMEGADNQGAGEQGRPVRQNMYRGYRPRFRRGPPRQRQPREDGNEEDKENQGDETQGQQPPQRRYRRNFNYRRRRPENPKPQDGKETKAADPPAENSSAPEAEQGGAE
Sequence of YAE1 (Q9NRH1 whole entry, looked up): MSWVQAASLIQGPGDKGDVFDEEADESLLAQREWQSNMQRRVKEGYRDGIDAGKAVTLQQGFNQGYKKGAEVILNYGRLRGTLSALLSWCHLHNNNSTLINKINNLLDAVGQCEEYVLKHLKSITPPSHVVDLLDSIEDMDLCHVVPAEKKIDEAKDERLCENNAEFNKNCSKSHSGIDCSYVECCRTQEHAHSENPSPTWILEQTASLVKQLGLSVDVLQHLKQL
Sequence of YIPF6 (Q96EC8 whole entry, looked up): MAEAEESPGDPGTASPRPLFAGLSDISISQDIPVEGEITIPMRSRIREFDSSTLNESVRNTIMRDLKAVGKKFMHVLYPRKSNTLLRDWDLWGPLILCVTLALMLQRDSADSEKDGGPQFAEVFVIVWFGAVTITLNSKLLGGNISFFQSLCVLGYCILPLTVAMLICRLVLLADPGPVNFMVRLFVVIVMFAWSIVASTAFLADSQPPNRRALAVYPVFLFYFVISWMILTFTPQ
Sequence of YIPF4 (Q9BSR8 whole entry, looked up): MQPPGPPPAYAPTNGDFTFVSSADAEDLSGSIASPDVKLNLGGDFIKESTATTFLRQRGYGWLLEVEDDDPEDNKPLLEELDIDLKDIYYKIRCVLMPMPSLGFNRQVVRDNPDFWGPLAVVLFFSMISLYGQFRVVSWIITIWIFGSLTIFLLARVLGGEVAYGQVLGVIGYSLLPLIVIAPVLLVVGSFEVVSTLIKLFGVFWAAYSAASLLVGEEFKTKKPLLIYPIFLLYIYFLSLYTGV

Consider `CC[C@@H]1C(=O)N(C)c2cnc(Nc3ccc(C(=O)N[C@H]4CC[C@H](N5CCN(CC6CC6)CC5)CC4)cc3OC)nc2N1C(C)C` [volasertib], for which the log2 fold change in the assay with YAE1 was -0.101; in the assay with YBX1 [1], 0.508; with YES1, -0.038; with YIPF4, 0.134; with YIPF5 isoform 3 it was 0.058; in the assay with YIPF6, -0.037. Moreover, the log2 fold change is -0.265 (active) in the assay with YLPM1, -0.247 with YOD1 and -0.022 with YPEL5.

Take `COc1cc(C(=O)O)ccc1NC(=O)[C@@H]1N[C@@H](CC(C)(C)C)[C@](C#N)(c2ccc(Cl)cc2F)[C@H]1c1cccc(Cl)c1F` [idasanutlin]: the log2 fold change in the assay with YAE1 was 0.124; in the assay with YBX1 [2], 0.131; in the assay with YBX1 [1], 0.159; in the assay with YES1 it was 0.041; with YIPF4, -0.049; in the assay with YIPF5 isoform 3, -0.051. For the same compound, the log2 fold change is -0.008 in the assay with YIPF6, -0.026 with YLPM1, -0.038 with YOD1 and 0.491 (active) in the assay with YPEL5.

With `COc1ccc(Cn2ccc3ccc(C(=O)NO)cc32)cc1`, the log2 fold change is 0.013 with YAE1; -0.033 with YBX1 [2]; -0.019 in the assay with YBX1 [1]; 0.072 in the assay with YES1; -0.098 in the assay with YIPF4; -0.065 in the assay with YIPF5 isoform 3. The log2 fold change is -0.019 with YIPF6, 0.018 with YLPM1, 0.037 in the assay with YOD1 and -0.269 in the assay with YPEL5.

For the compound `NC(=O)c1cnc(N[C@@H]2CCCC[C@@H]2N)nc1Nc1cccc(-n2nccn2)c1`, the log2 fold change with YAE1 is -0.038; with YBX1 [2], -0.031; with YBX1 [1] it was 0.048; with YES1, -0.114; in the assay with YIPF4, 0.091; with YIPF5 isoform 3, -0.016. The log2 fold change with YIPF6 was -0.088; with YLPM1, -0.034; with YOD1, -0.061; with YPEL5 it was -0.019.

For the compound `CN1CCC(CNc2ccc3ncc(-c4cccc(OC(F)(F)F)c4)n3n2)CC1`, the log2 fold change in the assay with YAE1 is 0.057; with YBX1 [1], 0.348; with YES1 it was -0.326; in the assay with YIPF4, 0.101; in the assay with YIPF5 isoform 3, -0.288; with YIPF6, 0.155. For the same compound, the log2 fold change in the assay with YLPM1 was -0.113; with YOD1, -0.305 (active); in the assay with YPEL5, -0.094.

As for `CNC(=O)c1ccccc1Nc1nc(Nc2ccc(N3CCOCC3)cc2OC)ncc1Cl`, the log2 fold change in the assay with YAE1 was -0.002; with YBX1 [1], 0.01; in the assay with YES1, -0.623 (active); with YIPF4, 0.062; with YIPF5 isoform 3, 0.088; in the assay with YIPF6, -0.006. The log2 fold change with YLPM1 was -0.006; in the assay with YOD1 it was 0.011; with YPEL5, 0.08.

On to `c1cc(OCCN2CCCCC2)cc(-c2n[nH]c3ccc(-c4nnc[nH]4)cc23)c1`, for which the log2 fold change in the assay with YAE1 was -0.001; in the assay with YBX1 [1], -0.156; with YES1, -0.235; with YIPF4, -0.051; with YIPF5 isoform 3, -0.043; with YIPF6, 0.036. Moreover, the figures for the log2 fold change with YLPM1, with YOD1 and in the assay with YPEL5 were 0, 0.043 and 0.067, respectively.

In the case of `CCCCN(Cc1ccc(C(=O)NO)cc1)C(=O)Nc1ccccc1` [Nexturastat A], the log2 fold change with YAE1 is 0.564; with YBX1 [1], 0.231; in the assay with YES1 it was 0.142; in the assay with YIPF4, 0.021; in the assay with YIPF5 isoform 3, 0.091; in the assay with YIPF6 it was -0.011. Besides, the log2 fold change is 0.046 with YLPM1, -0.011 with YOD1 and -0.144 with YPEL5.

As for `CCn1cc(-c2ccnc3[nH]c(-c4cccc(CN(C)C)c4)cc23)c(-c2ccc(NC(=O)N(C)C)cc2)n1`, the log2 fold change in the assay with YAE1 is -0.015; in the assay with YBX1 [1], 0.249; with YES1 it was -0.241; with YIPF4 it was 0.037; in the assay with YIPF5 isoform 3 it was 0.06; with YIPF6 it was 0.103. The values for the log2 fold change with YLPM1, in the assay with YOD1 and with YPEL5 were -0.012, -0.101 and -0.072, respectively.

Take `O=C(CCCCCCC(=O)Nc1ccccc1)NO` [vorinostat]: the log2 fold change with YAE1 was 0.044; with YBX1 [1], -0.056; in the assay with YES1 it was 0.069; with YIPF4, -0.046; in the assay with YIPF5 isoform 3, 0.156; in the assay with YIPF6, -0.035. Also, the log2 fold change with YLPM1 is 0.024; with YOD1, 0.033; with YPEL5, 0.028.

Turning to `C[C@H](Nc1ncnc2nc[nH]c12)c1cc2cccc(Cl)c2c(=O)n1-c1ccccc1` [duvelisib], the log2 fold change is -0.021 with YAE1; -0.208 with YBX1 [1]; 0.062 in the assay with YES1; 0.163 in the assay with YIPF4; -0.107 with YIPF5 isoform 3; 0.259 in the assay with YIPF6. In addition, the log2 fold change with YLPM1 is 0.08; with YOD1 it was 0.033; with YPEL5, -0.084.

For `Fc1ccc(Cl)cc1-c1nc(Nc2ccncc2)c2nccnc2n1`, the log2 fold change in the assay with YAE1 is 0.007; with YBX1 [1], -0.273; with YES1, -0.179; in the assay with YIPF4, -0.014; in the assay with YIPF5 isoform 3, 0.024; with YIPF6 it was 0.138. Besides, the log2 fold change with YLPM1 was 0.057; with YOD1, 0.021; in the assay with YPEL5 it was -0.028.

For `Cc1ccc(Sc2cncc3sc(C(N)=O)cc23)cc1`, the log2 fold change with YAE1 was -0.012; in the assay with YBX1 [1] it was -0.124; with YES1, 0.03; with YIPF4 it was -0.023; in the assay with YIPF5 isoform 3 it was 0.071; in the assay with YIPF6 it was -0.018. The log2 fold change with YLPM1 was -0.008; with YOD1, 0.009; with YPEL5 it was 0.01.
